# Compound activity (PubChem BioAssay)
# PLK1 PBD block: PLK1 (human) polo-box domain binding inhibition. Potency, µM, hits mostly inhibitors. 2.8% of 360,000 active. Plk1 PBD binding of FITC phosphopeptide, fluorescence polarization. P53350; note: series mostly up to about 57 µM; nearly all actives have a fitted effect of over 65% in size
# G9a block: blocks human histone lysine methyltransferase G9a | Potency, µM (top dose mostly 102 µM), most hits filed as inhibitors | 8.8% of 350,000 active | Q96KQ7 | AID 504332 | G9a H3K9 monomethylation, AlphaScreen, 2 h; note: nearly all actives have a fitted effect of over 75% in size
# Target sequence (Q96KQ7 913-1193 limits assumed): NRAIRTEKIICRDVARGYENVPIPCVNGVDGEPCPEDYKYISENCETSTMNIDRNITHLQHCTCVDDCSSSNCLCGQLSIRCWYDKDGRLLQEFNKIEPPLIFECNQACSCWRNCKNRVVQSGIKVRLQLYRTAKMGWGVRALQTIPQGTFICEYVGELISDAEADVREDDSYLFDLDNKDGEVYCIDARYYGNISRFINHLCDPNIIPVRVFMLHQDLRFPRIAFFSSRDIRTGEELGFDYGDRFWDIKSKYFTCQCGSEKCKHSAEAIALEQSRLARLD
#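 Using a bead-based AlphaScreen, monomethylated H3K9 product from 2 h room-temperature reactions (G9a 20 nM, peptide 500 nM, SAM 20 uM) was detected with 0.5 ug/mL rabbit anti-H3K9me1 antibody.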
# JMJD2A Tudor inh: inhibitors of human JMJD2A Tudor domain; O75164; Potency, µM (series often up to 114 µM), most hits filed as inhibitors; 4.4% of 390,000 active; AlphaScreen JMJD2A-Tudor / H3K4me3 peptide binding; note: nearly all actives have a fitted effect of over 50% in size
# Sfp PPTase inh: Sfp phosphopantetheinyl transferase inhibition; Biochemical Sfp PPTase activity, qHTS; Potency, µM, most hits filed as inhibitors; 3.5% of 310,000 active; Q9F4F7; AID 1490;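 note: the enzyme is Sfp with the accession as filed and its product quenches rhodamine fluorescence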
#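 Fluorescence-quenching assay with 15 nM Sfp, 5 uM rhodamine-CoA and 12.5 uM BHQ-2-labelled ybbR peptide in pH 7.6 Hepes/MgCl2 buffer. Enzyme was pre-incubated with compound for 15 min at room temperature. Rate was taken from the 30-min fluorescence change (525/598 nm).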
# HP1b binding inh: HP1-beta chromodomain-methylated histone interaction inhibition | AlphaScreen HP1-beta / biotin-H3K9me3 peptide binding | Potency, µM (highest dose often 114 µM), most hits filed as inhibitors | AID 540317 | 0.56% of 390,000 active | P83916; note: nearly all actives have a fitted effect of over 70% in size
# Target sequence (P83916 whole entry, looked up): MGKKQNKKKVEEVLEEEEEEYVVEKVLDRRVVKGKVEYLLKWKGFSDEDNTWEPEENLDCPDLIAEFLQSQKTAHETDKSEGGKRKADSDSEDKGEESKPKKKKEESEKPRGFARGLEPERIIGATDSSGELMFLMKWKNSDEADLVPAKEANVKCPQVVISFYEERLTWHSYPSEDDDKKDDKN
#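 Compound inhibition of the preformed complex between 50 nM HP1-beta and 50 nM biotinylated H3K9me3 peptide was read by AlphaScreen. Buffer was PBS pH 7.4 with 0.01% Tween-20. Incubations ran 30 min at room temperature, with 10 ug/mL donor/acceptor beads.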
# BAZ2B inh: BAZ2B (human) inhibition. Q9UIF8. AlphaScreen BAZ2B-H3K14Ac peptide displacement. Potency, µM (titrated, usually from 114 µM), actives largely listed as inhibitors. 4.4% of 360,000 active; note: nearly all actives have a fitted effect of over 60% in size
#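 AlphaScreen displacement of biotin-H3(5-23)K14Ac peptide (50 nM final) from BAZ2B (50 nM final) in PBS pH 7.4, 0.01% Tween-20; complex preformed 30 min RT, then compounds (top 110 uM) 30 min RT, beads 20 min dark.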
# A number is an active result; – = inactive; ? = inconclusive; · = no result given; [ ] = remark or other dose. Sampled rows, rich in hits. Any-hit rate of the full collection: about 12%. Calls come from the whole dose curve; as a rule, active = well fitted curve in the direction sought with a large enough effect; inconclusive = small, poorly fitted or top-dose-only effect, or another doubt; inactive = no such curve, though single readings can be large; an effect the other way counts as inactive or inconclusive.
SMILES,PLK1 PBD block,G9a block,JMJD2A Tudor inh,Sfp PPTase inh,HP1b binding inh,BAZ2B inh
COc1ccc(C2C(C(=O)c3ccco3)=C(O)C(=O)N2c2nnc(C)s2)cc1 (stereo unspecified),–,·,–,10µM,–,50µM
Cc1cc(/C=C2/C(=O)N(C)C(=S)N2C)c(C)n1C1CC1,–,79µM,?,–,–,?
COCCn1c(=O)c(-c2cn(C)c3ccccc23)nc2cnc(Oc3cccc(Cl)c3)nc21,·,–[0.501 µM],·,–,·,·
CC1=CC2=NC(=O)/C(=C/c3cccn3Cc3ccccc3)C(=N)N2O1,–,–,?,–,–,–
COc1ccc(C[C@@H]2CN3C(=NC[C@@H]3Cc3ccc(O)cc3)N2C[C@H](C)NC(=O)CCC2CCCCC2)cc1,27µM,·,?,79µM,–,–
Cc1ccc(Nc2nc(CSc3nnc(-c4ccccc4)n3C)cs2)cc1,–,?,?,–,?,?
CCN=C1NN=C(c2ccc(C)cc2)CS1,?,31.6µM,–,?,–,–
COc1ccc(NC(=O)CCc2c(C)nc3nc(CNC(=O)OC(C)(C)C)nn3c2C)cc1OC,·,–,–,·,–,–
O=C(N/N=C/c1ccncc1)c1ccccc1[N+](=O)[O-],–,–,–,–,–,–
C#CCSc1nccc(-c2nn(-c3ccc(C)cc3)ccc2=O)n1,26.7µM,–[12.7 µM],79.4µM,79.4µM,?,–
Fc1ccc(NC(=S)N2CCn3cccc3C2c2cccnc2)cc1 (stereo unspecified),–,?,–,–,–,?
COc1ccc(NC(=O)C(OC(=O)CNC(=O)c2ccccc2)c2ccccc2)cc1Cl (stereo unspecified),·,·,–,·,·,·
O=[N+]([O-])c1cccc(Cl)c1N1CCOCC1,–,–,–,–,–,–
OCCNCCSc1nc(C2CCCCC2)n(-c2ccccc2Cl)n1,–,?,0.89µM,–,–,?
CCC1C2CN(C(C)=O)CC=C2C(C#N)=C(N)C1(C#N)C#N (stereo unspecified),–,45µM,–,–,–,–
Brc1cccc(CNCC2CCCO2)c1 (stereo unspecified),–,·,–,–,–,–
Cc1[nH]c2ccccc2c1/C=N/Nc1nc2ccccc2[nH]1,–,39.8µM,44.7µM,–,?,28.2µM
O=C(O)c1cn(-c2ccccc2)nc1-c1ccc(F)cc1,–,–,–,–,–,–
COc1ccc(NC(=S)N(CCCN2CCC(C)CC2)Cc2cccs2)cc1Cl,17µM,?,–,32µM,–,–
COc1ccc(OCCOCCN2CCN(C)CC2)cc1,–,22µM,18µM,?,?,50µM
COc1ccc(N2CCN(CCNS(=O)(=O)c3ccc(C)cc3)CC2)cc1,–,50.1µM,–,–,–,–
COC1=CC(=Cc2c(N)n3nc(CC(=O)N4CCOCC4)sc3nc2=O)C=C(OC)C1=O,–,?,?,–,–,44.7µM
CC1Sc2ccc(S(=O)(=O)CCC(=O)NC3CCCC(C)C3C)cc2NC1=O (stereo unspecified),–,–,–,–,–,–
COc1ccc(NC(=O)CSc2nnc(-c3ccccc3C)n2N)cc1,21µM,50µM,–,–,–,–
O=C(/C=C/c1ccc([N+](=O)[O-])cc1)N1CCN(Cc2ccccc2)CC1,–,–,–,–,–,–
O=C(O)c1cc(-c2ccc(/C=N/N3C(=O)C4C5C=CC(CC5)C4C3=O)o2)ccc1Cl (stereo unspecified),–,–,–,–,–,–
CCN(CC)c1ccc(/C=N/N=C(N)N)c(O)c1,–,–,?,–,–,–
O=C(Nc1cc(C(F)(F)F)ccc1N1CCOCC1)C1Cc2ccccc2CN1C(=O)c1ccco1 (stereo unspecified),–,?,–,28µM,–,–
C[C@@H]1ON(C)[C@H]2C[C@H]3c4[nH]c5ccc(-c6ccc7c(c6)OCO7)cc5c4CCN3C(=O)[C@@H]12,–,·,·,·,·,·
